Reference: ChEMBL document CHEMBL1961873, “Compounds: GSK PKIS; Assays: Nanosyn kinase panel” (2012)

What was measured:
[1] = biological target: Dual specificity protein kinase CLK3 (Homo sapiens) (UniProt P49761); settings: at 1 µM;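 note: each value is the mean inhibition of CLK3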
[2] = biological target: Dual specificity tyrosine-phosphorylation-regulated kinase 1A (Homo sapiens) (UniProt Q13627); settings: at 0.1 µM
[3] = biological target: Dual specificity tyrosine-phosphorylation-regulated kinase 1A (Homo sapiens) (UniProt Q13627); settings: at 1 µM
[4] = biological target: Dual specificity tyrosine-phosphorylation-regulated kinase 1B (Homo sapiens) (UniProt Q9Y463); settings: at 0.1 µM
Chain of Dual specificity tyrosine-phosphorylation-regulated kinase 1B (Homo sapiens) (Q9Y463 whole entry, looked up): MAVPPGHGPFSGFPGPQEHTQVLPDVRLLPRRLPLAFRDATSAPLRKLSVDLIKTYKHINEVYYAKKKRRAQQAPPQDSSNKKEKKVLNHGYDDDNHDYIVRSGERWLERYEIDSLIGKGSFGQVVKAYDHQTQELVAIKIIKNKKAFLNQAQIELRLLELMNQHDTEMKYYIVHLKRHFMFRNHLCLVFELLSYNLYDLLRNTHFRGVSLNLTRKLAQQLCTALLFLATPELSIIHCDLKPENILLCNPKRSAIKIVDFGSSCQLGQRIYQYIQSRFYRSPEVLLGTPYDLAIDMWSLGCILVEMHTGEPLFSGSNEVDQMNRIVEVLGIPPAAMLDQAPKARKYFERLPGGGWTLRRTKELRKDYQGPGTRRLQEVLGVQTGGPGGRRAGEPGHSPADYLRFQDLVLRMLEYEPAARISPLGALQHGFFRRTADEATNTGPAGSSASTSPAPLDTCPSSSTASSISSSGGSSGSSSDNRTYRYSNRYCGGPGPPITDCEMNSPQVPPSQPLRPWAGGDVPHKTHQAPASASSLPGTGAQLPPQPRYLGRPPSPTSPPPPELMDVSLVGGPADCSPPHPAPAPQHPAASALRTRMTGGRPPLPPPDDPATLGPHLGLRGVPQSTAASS

[5] = biological target: Dual specificity tyrosine-phosphorylation-regulated kinase 1B (Homo sapiens) (UniProt Q9Y463); settings: at 1 µM
[6] = biological target: T1, Dual specificity tyrosine-phosphorylation-regulated kinase 2 (Homo sapiens) (UniProt Q92630); settings: at 0.1 µM
T1 sequence (whole entry): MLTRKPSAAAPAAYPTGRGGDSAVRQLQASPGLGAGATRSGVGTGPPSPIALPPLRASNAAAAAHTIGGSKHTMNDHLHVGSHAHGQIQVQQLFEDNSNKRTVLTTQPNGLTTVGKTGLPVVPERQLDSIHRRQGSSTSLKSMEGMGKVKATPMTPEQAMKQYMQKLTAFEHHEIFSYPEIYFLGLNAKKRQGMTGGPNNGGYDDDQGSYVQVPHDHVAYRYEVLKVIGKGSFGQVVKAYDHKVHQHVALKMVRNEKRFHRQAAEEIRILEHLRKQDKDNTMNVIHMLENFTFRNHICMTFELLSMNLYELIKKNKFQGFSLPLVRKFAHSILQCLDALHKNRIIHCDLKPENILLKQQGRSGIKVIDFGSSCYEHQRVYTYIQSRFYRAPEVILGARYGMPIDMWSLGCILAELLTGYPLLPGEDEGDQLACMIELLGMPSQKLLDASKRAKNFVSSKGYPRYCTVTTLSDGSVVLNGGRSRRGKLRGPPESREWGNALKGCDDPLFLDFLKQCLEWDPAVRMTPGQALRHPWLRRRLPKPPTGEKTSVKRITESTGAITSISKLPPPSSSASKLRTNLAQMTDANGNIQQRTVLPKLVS

[7] = biological target: T1, Dual specificity tyrosine-phosphorylation-regulated kinase 2 (Homo sapiens); settings: at 1 µM
[8] = biological target: Glycogen synthase kinase-3 alpha (Homo sapiens) (UniProt P49840); settings: at 0.1 µM
Chain of Glycogen synthase kinase-3 alpha (Homo sapiens) (P49840 2-483 limits assumed): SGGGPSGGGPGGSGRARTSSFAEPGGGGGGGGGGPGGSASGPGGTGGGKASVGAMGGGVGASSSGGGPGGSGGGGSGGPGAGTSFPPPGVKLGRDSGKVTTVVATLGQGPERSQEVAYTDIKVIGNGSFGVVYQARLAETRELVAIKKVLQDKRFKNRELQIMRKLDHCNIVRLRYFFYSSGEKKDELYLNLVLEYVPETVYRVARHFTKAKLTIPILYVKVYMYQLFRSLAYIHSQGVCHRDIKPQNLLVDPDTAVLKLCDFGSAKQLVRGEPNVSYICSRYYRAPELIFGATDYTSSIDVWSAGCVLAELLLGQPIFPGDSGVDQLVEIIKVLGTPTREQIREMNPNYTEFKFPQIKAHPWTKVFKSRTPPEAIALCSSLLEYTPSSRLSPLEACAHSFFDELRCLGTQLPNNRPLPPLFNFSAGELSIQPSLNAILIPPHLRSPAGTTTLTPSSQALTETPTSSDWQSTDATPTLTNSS

[9] = biological target: Glycogen synthase kinase-3 alpha (Homo sapiens) (UniProt P49840); settings: at 1 µM
[10] = biological target: Glycogen synthase kinase-3 beta (Homo sapiens) (UniProt P49841); settings: at 0.1 µM
Chain of Glycogen synthase kinase-3 beta (Homo sapiens) (P49841 whole entry, looked up): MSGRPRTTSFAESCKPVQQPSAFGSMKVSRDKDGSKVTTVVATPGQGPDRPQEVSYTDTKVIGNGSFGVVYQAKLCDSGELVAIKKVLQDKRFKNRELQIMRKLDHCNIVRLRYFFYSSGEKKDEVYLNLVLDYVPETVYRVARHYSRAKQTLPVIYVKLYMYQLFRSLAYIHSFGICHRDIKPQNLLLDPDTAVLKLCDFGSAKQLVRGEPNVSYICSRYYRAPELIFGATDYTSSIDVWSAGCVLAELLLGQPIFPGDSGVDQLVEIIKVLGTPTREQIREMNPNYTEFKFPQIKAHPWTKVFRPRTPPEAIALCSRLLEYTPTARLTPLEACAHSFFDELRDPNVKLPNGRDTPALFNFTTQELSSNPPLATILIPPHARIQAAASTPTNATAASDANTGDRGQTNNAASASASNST

[11] = biological target: Glycogen synthase kinase-3 beta (Homo sapiens) (UniProt P49841); settings: at 1 µM
[12] = biological target: Homeodomain-interacting protein kinase 1 (Homo sapiens) (UniProt Q86Z02); settings: at 0.1 µM
Chain of Homeodomain-interacting protein kinase 1 (Homo sapiens) (Q86Z02 whole entry, looked up): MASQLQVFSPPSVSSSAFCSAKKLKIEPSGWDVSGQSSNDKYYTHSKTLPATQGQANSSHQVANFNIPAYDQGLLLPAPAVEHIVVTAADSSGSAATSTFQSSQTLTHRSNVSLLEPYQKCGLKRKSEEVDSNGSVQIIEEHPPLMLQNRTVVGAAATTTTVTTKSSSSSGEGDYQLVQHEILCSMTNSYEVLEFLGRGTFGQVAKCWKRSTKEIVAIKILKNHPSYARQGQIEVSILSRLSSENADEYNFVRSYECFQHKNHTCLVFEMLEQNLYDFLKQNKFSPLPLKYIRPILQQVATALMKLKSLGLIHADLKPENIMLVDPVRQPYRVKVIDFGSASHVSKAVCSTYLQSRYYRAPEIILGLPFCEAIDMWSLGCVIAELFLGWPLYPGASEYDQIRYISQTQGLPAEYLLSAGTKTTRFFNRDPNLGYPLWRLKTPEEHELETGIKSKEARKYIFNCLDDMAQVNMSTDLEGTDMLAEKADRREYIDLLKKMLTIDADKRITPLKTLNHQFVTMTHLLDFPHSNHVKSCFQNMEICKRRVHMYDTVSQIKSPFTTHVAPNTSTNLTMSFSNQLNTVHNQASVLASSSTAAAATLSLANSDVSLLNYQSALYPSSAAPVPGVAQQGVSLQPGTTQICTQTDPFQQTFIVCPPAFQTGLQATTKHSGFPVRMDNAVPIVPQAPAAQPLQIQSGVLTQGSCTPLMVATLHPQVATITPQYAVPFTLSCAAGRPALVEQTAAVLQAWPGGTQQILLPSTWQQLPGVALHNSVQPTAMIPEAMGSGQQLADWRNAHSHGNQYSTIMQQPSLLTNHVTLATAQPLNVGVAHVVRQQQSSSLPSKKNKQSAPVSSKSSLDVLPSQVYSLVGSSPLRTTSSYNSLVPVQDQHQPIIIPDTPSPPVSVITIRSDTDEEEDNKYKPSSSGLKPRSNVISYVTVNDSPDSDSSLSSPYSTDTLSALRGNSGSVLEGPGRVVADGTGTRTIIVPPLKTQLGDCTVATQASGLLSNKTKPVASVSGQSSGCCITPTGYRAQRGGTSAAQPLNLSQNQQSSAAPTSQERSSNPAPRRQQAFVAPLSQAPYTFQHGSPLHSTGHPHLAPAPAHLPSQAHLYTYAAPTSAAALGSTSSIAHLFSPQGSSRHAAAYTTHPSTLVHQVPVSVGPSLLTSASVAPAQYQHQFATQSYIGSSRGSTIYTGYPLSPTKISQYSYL

[13] = biological target: Homeodomain-interacting protein kinase 1 (Homo sapiens) (UniProt Q86Z02); settings: at 1 µM
[14] = biological target: T2, Homeodomain-interacting protein kinase 4 (Homo sapiens) (UniProt Q8NE63); settings: at 0.1 µM
T2 sequence (whole entry): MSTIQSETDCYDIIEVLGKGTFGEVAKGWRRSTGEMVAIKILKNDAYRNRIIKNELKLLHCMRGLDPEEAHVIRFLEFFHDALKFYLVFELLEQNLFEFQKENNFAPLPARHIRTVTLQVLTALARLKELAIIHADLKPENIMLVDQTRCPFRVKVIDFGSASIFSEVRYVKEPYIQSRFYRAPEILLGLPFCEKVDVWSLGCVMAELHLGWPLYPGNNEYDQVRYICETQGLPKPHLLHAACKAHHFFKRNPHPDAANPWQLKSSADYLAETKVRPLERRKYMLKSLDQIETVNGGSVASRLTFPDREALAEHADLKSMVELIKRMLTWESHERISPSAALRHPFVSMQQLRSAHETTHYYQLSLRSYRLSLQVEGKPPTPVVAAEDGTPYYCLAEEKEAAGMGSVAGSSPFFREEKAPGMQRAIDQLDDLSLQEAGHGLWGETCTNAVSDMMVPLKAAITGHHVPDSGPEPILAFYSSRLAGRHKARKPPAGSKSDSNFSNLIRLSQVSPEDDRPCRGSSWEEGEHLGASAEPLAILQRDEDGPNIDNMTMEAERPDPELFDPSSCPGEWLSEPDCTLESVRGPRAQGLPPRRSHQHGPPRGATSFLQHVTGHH

[15] = biological target: T2, Homeodomain-interacting protein kinase 4 (Homo sapiens); settings: at 1 µM
[16] = biological target: Mitogen-activated protein kinase 9 (Homo sapiens) (UniProt P45984); settings: at 0.1 µM
Chain of Mitogen-activated protein kinase 9 (Homo sapiens) (P45984 whole entry, looked up): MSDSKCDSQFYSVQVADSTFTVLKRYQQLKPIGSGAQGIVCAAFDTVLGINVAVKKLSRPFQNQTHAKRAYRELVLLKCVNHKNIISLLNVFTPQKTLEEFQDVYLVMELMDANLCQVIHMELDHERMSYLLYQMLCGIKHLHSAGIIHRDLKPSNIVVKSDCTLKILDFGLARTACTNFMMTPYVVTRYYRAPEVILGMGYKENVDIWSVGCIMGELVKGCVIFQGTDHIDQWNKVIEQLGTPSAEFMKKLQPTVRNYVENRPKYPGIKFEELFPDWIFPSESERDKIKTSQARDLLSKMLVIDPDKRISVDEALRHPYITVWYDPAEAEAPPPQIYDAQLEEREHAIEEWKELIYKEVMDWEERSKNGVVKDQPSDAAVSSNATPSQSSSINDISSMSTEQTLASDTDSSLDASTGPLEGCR

[17] = biological target: Mitogen-activated protein kinase 9 (Homo sapiens) (UniProt P45984); settings: at 1 µM
[18] = biological target: Mitogen-activated protein kinase 1 (Homo sapiens) (UniProt P28482); settings: at 0.1 µM
Chain of Mitogen-activated protein kinase 1 (Homo sapiens) (P28482 whole entry): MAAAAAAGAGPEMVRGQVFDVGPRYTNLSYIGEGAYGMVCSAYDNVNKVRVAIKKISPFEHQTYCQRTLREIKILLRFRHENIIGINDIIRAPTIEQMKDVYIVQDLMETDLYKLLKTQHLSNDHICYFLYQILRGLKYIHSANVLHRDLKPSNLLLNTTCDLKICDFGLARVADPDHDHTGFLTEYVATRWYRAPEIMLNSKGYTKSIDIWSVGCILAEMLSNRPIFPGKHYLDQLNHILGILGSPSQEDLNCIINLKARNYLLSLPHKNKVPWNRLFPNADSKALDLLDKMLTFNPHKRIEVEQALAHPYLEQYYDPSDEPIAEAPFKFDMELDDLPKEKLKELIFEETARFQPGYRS

[19] = biological target: Mitogen-activated protein kinase 1 (Homo sapiens) (UniProt P28482); settings: at 1 µM
[20] = biological target: Mitogen-activated protein kinase 3 (Homo sapiens) (UniProt P27361); settings: at 0.1 µM;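 note: each value is a mean inhibition figure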
Chain of Mitogen-activated protein kinase 3 (Homo sapiens) (P27361 whole entry): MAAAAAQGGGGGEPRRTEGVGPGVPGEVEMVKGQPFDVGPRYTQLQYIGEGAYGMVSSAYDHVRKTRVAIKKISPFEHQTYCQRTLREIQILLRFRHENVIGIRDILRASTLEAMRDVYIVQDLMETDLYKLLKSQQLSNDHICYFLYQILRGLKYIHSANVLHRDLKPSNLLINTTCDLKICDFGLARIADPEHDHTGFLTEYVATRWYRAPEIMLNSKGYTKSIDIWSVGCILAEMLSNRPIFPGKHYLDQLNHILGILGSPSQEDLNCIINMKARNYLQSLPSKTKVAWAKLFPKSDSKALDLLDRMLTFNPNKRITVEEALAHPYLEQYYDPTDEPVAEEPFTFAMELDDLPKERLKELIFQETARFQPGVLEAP

Chain of Dual specificity protein kinase CLK3 (Homo sapiens) (P49761 whole entry, looked up): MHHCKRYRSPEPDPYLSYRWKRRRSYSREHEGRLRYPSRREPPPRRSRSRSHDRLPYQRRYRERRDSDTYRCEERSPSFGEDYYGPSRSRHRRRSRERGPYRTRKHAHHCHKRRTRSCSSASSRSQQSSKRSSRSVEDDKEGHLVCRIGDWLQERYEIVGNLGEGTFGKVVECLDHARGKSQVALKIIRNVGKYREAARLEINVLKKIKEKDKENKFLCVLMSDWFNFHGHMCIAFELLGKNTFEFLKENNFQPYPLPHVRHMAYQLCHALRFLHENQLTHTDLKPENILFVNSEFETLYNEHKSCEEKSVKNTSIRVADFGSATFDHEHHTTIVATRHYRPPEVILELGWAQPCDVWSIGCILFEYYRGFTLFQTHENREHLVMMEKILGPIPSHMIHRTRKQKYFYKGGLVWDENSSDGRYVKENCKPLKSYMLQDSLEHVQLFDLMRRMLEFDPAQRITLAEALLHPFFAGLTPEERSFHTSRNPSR

Structure (SMILES)	inhibition [1] [%]	inhibition [2] [%]	inhibition [3] [%]	inhibition [4] [%]	inhibition [5] [%]	inhibition [6] [%]	inhibition [7] [%]	inhibition [8] [%]	inhibition [9] [%]	inhibition [10] [%]	inhibition [11] [%]	inhibition [12] [%]	inhibition [13] [%]	inhibition [14] [%]	inhibition [15] [%]	inhibition [16] [%]	inhibition [17] [%]	inhibition [18] [%]	inhibition [19] [%]	inhibition [20] [%]
COc1ccc(-c2coc3ncnc(N)c23)cc1	1.54	3.61	19.2	-0.37	5.22	3.83	4.61	2.73	3.86	0.71	2.62	-1.54	0.23	-1.26	0.51	4.38	5.45	4.53	6.4	5.16
CC1=C(C(=O)Nc2ccc3[nH]ncc3c2)C(c2ccc3ccccc3c2)CC(=O)N1 (stereo not given)	4.72	3.4	5.32	2.6	3.67	0.96	1.61	2.64	5.8	2.72	7.81	1.49	4.61	1.02	4.03	0.73	2.65	5.52	39.5	3.92
CN(C)c1cc2c(Nc3ccc4nc(Cc5ccccc5)[nH]c4c3)ncnc2cn1	3	4.46	6.18	1.66	2.67	3.79	5.25	2.41	4.97	1.6	2.68	0.23	2.19	2.51	4.06	10.2	1.8	4.86	6.26	3.48
CCc1cccc(NC(=O)Nc2ccc(Oc3ccc4nc(NC(=O)OC)[nH]c4c3)cc2)c1	0.82	0.05	1.26	0.7	1.1	0.73	1.13	1.53	4.83	1.88	6.49	1.47	4.9	7.33	13.9	2.67	1.01	2.12	0.03	2.25
COc1cc2ncn(-c3cc(OCc4ccccc4Cl)c(C(N)=O)s3)c2cc1OC	4.39	0.59	4.21	1.28	0.48	0.19	2.53	2.18	9.18	1.21	9.93	0.06	5.3	7.28	45.1	2.23	4.49	0.95	1.08	-0.15
c1cnn2ncc(-c3ccnc(Nc4ccc5c(c4)OCCO5)n3)c2c1	52	79.6	87.6	80.6	88.9	10.7	50.8	75.6	92.5	74.4	91	86.2	93	42.3	79.8	12.8	54.4	6.5	24	6.55
Nc1ncnc2occ(-c3ccc(NC(=O)Nc4cc(C(F)(F)F)cc(C(F)(F)F)c4)cc3)c12	1.36	0.09	2.4	0.19	1.76	1.71	2.18	1.22	5.65	1.08	7.52	0.45	11.7	14.4	63.3	2.13	6.77	2.73	1.95	0.6
NCc1ccc(-c2nc(-c3ccc(Cl)c(O)c3)c(-c3ccncc3)[nH]2)cc1	3.14	3.51	3.85	4.36	3.42	0.33	0.81	4.59	32.5	16.9	65.4	0.11	5.53	0.99	8.45	4.51	15.8	-0.32	0.67	0.94
CCn1c(-c2nonc2N)nc2cnc(Oc3cccc(NC(=O)c4ccc(OCCN5CCOCC5)cc4)c3)cc21	1.22	0.91	4.24	0.06	0.86	3.68	5.39	13.9	56.5	10.2	53.9	1.81	11.5	0.11	10.4	3.93	5.85	3.22	4.07	2.43
CCn1c(-c2nonc2N)nc2c(N3CCCC3)nccc21	1.31	3.13	8.89	2.51	6.95	-1.18	-1.63	1.82	4.77	2	3.59	-0.15	6.29	-0.26	2.71	-4.08	-4.92	-2.76	-3.21	0.68
Cc1nn(C)c2cc(N(C)c3ccnc(Nc4cccc(S(N)(=O)=O)c4)n3)ccc12	3.34	0.4	0.86	-1.86	-1.3	2.83	2.82	1.79	3.95	0.37	5.82	-3.06	-2.18	-1.56	4.09	3.35	10.2	2.91	4.88	2.88
COC(=O)Nc1nc2cc(Oc3cccc(NC(=O)Nc4cc(C(F)(F)F)ccc4F)c3)ccc2[nH]1	0.16	-0.01	2.54	-0.21	1.68	-0.32	-0.02	1.75	7.54	0.73	6.36	-3.75	-1.32	-1.03	11.4	2.79	1.58	-0.65	0.3	-0.17
CC1=C(C(=O)Nc2ccc3[nH]ncc3c2)C(c2ccc(Cl)c(Cl)c2)CC(=O)N1 (stereo not given)	2.49	-0.12	3.73	0.77	3.21	1.35	2.88	0.15	4.5	-0.24	4.85	0.46	-2.51	1	4.37	1.22	2.79	3.85	27.4	2.47
